According to the supplement of paper PMC5940239:

tested on: Madurella mycetomatis MM55; assay: percent growth relative to solvent control; higher = less inhibition, active = 20 or less; conditions: 100 µM; 7 days

Row | SMILES | percent growth
1 | Cc1cnc(CCNC(=O)c2cc(-c3ccc(Cl)cc3)cs2)[nH]1 | 94.3% (inactive)
2 | CCn1ncc2c(NC3CCOCC3)c(CNC(=O)c3ccnn3C)c(C)nc21 | 142% (inactive)
3 | Cc1cc(OCC(=O)Nc2ccc(C(C)C)cc2)n(C)c(=O)c1C#N | 96% (inactive)
4 | COc1ccc(S(=O)(=O)Nc2ccc(CN3CCN(C(=O)c4cccc(C#N)c4)CC3)cc2)cc1 | 113% (inactive)
5 | CC(C(=O)Nc1ccc2oc(-c3ccncc3)nc2c1)c1ccccc1 (stereo unspecified) | 77% (inactive)
6 | CC(=O)Nc1ccc(NC(=O)c2cc(-c3cc(Cl)ccc3O)[nH]n2)cc1 | 155% (inactive)
7 | Cn1ccnc1CNCCS(=O)(=O)c1cccc(Nc2ccc(-c3cccc(F)c3)cn2)c1 | 65.7% (inactive)
8 | CC(C)(C)OC(=O)N1CCN(c2nccc(-c3ccc(-c4ccc(Cl)cc4)s3)n2)CC1 | 103% (inactive)
9 | Cc1ccccc1C(=O)N1N=C(Nc2ccccc2)SC1(C)C | 93.7% (inactive)
10 | CCOc1ccc2cc(-c3nn(C(C)(C)C)c(N)c3C(N)=O)cnc2c1 | 98.2% (inactive)
11 | CCc1nc2ccccc2n1CC(O)COc1cc(C)ccc1Cl (stereo unspecified) | 93.7% (inactive)
